Results filed as inconclusive are left out. Unmarked numbers belong to inactive results. The source made the active and inactive calls.
Molecular target: Glucocorticoid receptor (Homo sapiens) (UniProt P04150)
Test: qHTS assay to identify small molecule agonists of the glucocorticoid receptor (GR) signaling pathway (AID 720691; active = well fitted activation curve with a large enough effect in the signal ratio in the repeat runs, not every such curve was filed as active; the % refers to the signal ratio; also: potency is read from the fitted curve at half-maximal effect)
Conditions: GR-bla HeLa, beta-lactamase reporter ratio, 18 h; series mostly up to 62.4 µM; activation: at the top concentration
How it was run: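 Reporter read-out: fluorescence intensity following 2 h room-temperature LiveBLAzer B/G FRET substrate loading. Prior step: GR-bla HeLa cells held 4 h, then treated 18 h at 37 C.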
% is scaled to controls: 0 for no effect and ±100 for the full control effect.

Sequence of Glucocorticoid receptor (Homo sapiens) (P04150 whole entry, looked up): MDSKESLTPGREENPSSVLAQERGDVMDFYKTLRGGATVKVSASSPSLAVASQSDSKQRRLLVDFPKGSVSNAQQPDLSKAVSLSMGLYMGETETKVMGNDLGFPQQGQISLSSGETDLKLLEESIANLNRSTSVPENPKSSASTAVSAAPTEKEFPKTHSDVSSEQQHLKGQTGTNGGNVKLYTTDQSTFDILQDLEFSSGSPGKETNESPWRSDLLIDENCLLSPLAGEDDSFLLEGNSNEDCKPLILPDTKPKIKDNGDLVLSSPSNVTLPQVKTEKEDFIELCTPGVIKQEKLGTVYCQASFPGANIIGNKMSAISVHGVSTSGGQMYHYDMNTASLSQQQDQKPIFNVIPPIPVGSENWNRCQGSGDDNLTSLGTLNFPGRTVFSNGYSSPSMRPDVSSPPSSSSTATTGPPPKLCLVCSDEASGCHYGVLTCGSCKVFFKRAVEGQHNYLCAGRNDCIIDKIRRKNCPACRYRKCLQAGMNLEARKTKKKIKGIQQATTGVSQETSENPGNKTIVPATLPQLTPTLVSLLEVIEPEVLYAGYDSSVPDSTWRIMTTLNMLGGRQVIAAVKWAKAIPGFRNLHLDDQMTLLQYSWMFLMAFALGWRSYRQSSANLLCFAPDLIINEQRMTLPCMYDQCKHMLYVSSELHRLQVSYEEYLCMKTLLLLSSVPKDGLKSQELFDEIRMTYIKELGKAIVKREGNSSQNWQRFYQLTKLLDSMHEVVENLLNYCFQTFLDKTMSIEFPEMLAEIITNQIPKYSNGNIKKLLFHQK

Question: Which “activation” value does the source give for `CCN(CCO)CCO` here?
Answer: -1.31%

Question: How did the “activation” value turn out when `C=CCc1cc(OC)c2c(c1)OCO2` was run?
Answer: -1.31% [at 79.2 µM]

Question: How did the “activation” value turn out when `COc1cccc(C=O)c1` was run?
Answer: 1.61%

Question: For `C=CC1(C)OC(=O)N(c2cc(Cl)cc(Cl)c2)C1=O` (centres undefined), which Potency is on record?
Answer: inactive

Question: With `COC(=O)[C@@H](N)CCCN/C(N)=N/[N+](=O)[O-]` as the molecule, how does the “activation” value read?
Answer: 1.25%

Question: `CC(C)(O)C(Cl)(Cl)Cl` was tested. Which “activation” value did it give?
Answer: 1.24%

Question: Which Potency does the source give for `CCCC(C)(COC(N)=O)COC(N)=O` here?
Answer: inactive

Question: For `NCC1(CC(=O)O)CCCCC1`, which “activation” value is on record?
Answer: -1.36% [at 29.2 µM]

Question: `COc1ccccc1OC` was tested. Which “activation” value did it give?
Answer: 3.76%

Question: How did the “activation” value turn out when `[P]#[In]` was run?
Answer: -1.01%

Question: `O=C(Cl)/C=C/C(=O)Cl` was tested. Which “activation” value did it give?
Answer: 0.583% [at 79.2 µM]

Question: How did the “activation” value turn out when `CCOC(=O)NC(C)(C)Cc1ccc(Cl)cc1` was run?
Answer: -1.33%

Question: Which “activation” value does the source give for `O=c1[nH]oc2c1CCNC2` here?
Answer: -0.516%

Question: How did the “activation” value turn out when `O=C(Cl)C(Cl)(Cl)Cl` was run?
Answer: 1.48% [at 79.2 µM]

Question: With `N#CN=C1SCCN1Cc1ccc(Cl)nc1` as the molecule, how does the “activation” value read?
Answer: 0.365%

Question: Which “activation” value does the source give for `CN(CCO)CCO` here?
Answer: 1.77% [at 79.2 µM]

Question: `COC(=O)c1ccccc1CS(=O)(=O)NC(=O)Nc1nc(OC)cc(OC)n1` was tested. Which “activation” value did it give?
Answer: -4.79%

Question: For `Cc1ccc(-c2nc3ccc(C)cn3c2CC(=O)N(C)C)cc1`, which Potency is on record?
Answer: 23.9 µM (active)

Question: With `COc1cc(CCN)cc(OC)c1OC` as the molecule, how does the “activation” value read?
Answer: 2.03% [at 79.2 µM]

Question: How did the “activation” value turn out when `CC(=O)OCC1=C(C(=O)O)N2C(=O)[C@@H](N)[C@H]2SC1` was run?
Answer: 0.309% [at 29.2 µM]

Question: How did the “activation” value turn out when `Oc1ccc(Cc2ccc(O)cc2)cc1` was run?
Answer: -10.4% [at 79.2 µM]

Question: With `C=C1CC[C@@]2(O)[C@H]3Cc4ccc(O)c5c4[C@@]2(CCN3CC2CC2)[C@H]1O5` as the molecule, how does the “activation” value read?
Answer: 0.324%

Question: How did the “activation” value turn out when `CCC1(c2ccccc2)C(=O)N(COC)C(=O)N(COC)C1=O` was run?
Answer: -0.193%

Question: How did the “activation” value turn out when `CCOP(=S)(OCC)Oc1ccc(Cl)cc1Cl` was run?
Answer: -0.424%

Question: `O=[N+]([O-])CCO` was tested. Which “activation” value did it give?
Answer: -1.69% [at 79.2 µM]

Question: For `C[C@H](N)C(=O)c1ccccc1`, which Potency is on record?
Answer: inactive

Question: How did the “activation” value turn out when `CCc1cc(OC)c(C[C@H](C)N)cc1OC` was run?
Answer: 0.645% [at 79.2 µM]

Question: How did the “activation” value turn out when `COC(=O)c1ccc(CBr)cc1` was run?
Answer: -3.55% [at 79.2 µM]

Question: `CCN[C@@H](C)Cc1cccc(C(F)(F)F)c1` was tested. Which “activation” value did it give?
Answer: 1.51%

Molecular target: Glucocorticoid receptor (Homo sapiens) (UniProt P04150)
Test: qHTS assay to identify small molecule antagonists of the glucocorticoid receptor (GR) signaling pathway (AID 720692; active = well fitted inhibition curve with a large enough effect in the signal ratio in the repeat runs, not every such curve was filed as active; the % refers to the signal ratio)
Conditions: GR-bla HeLa, beta-lactamase FRET ratio, dexamethasone-stimulated, 18 h; series mostly up to 58.5 µM; activity change, negative = inhibition: at the top concentration
How it was run: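 Dexamethasone (5 nM final) stimulated a stably integrated GRE-beta-lactamase reporter in HeLa cells during 18 h co-incubation with compounds; signal was quantified as fluorescence intensity of B/G FRET substrate after 2 h.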

Question: How did the “activity change, negative = inhibition” value turn out when `CCN(CCO)CCO` was run?
Answer: -0.306%

Question: For `COc1cccc(C=O)c1`, which “activity change, negative = inhibition” value is on record?
Answer: 1.48%

Question: How did the Potency turn out when `C=CC1(C)OC(=O)N(c2cc(Cl)cc(Cl)c2)C1=O` (centres undefined) was run?
Answer: inactive

Question: For `NCC1(CC(=O)O)CCCCC1`, which “activity change, negative = inhibition” value is on record?
Answer: 15.5% [at 27 µM]

Question: How did the “activity change, negative = inhibition” value turn out when `COc1ccccc1OC` was run?
Answer: 13.7%

Question: How did the “activity change, negative = inhibition” value turn out when `[P]#[In]` was run?
Answer: -0.227%

Question: How did the “activity change, negative = inhibition” value turn out when `O=C(Cl)/C=C/C(=O)Cl` was run?
Answer: -14.6% [at 78.9 µM]

Question: Which “activity change, negative = inhibition” value does the source give for `CCOC(=O)NC(C)(C)Cc1ccc(Cl)cc1` here?
Answer: 2.51%

Question: For `O=c1[nH]oc2c1CCNC2`, which “activity change, negative = inhibition” value is on record?
Answer: 0%

Question: `N#CN=C1SCCN1Cc1ccc(Cl)nc1` was tested. Which “activity change, negative = inhibition” value did it give?
Answer: 0.267%

Question: How did the “activity change, negative = inhibition” value turn out when `COC(=O)c1ccccc1CS(=O)(=O)NC(=O)Nc1nc(OC)cc(OC)n1` was run?
Answer: 0.326%

Question: How did the “activity change, negative = inhibition” value turn out when `COc1cc(CCN)cc(OC)c1OC` was run?
Answer: 2.19% [at 78.9 µM]

Question: How did the “activity change, negative = inhibition” value turn out when `CC(=O)OCC1=C(C(=O)O)N2C(=O)[C@@H](N)[C@H]2SC1` was run?
Answer: -2.79% [at 27 µM]

Question: `Oc1ccc(Cc2ccc(O)cc2)cc1` was tested. Which “activity change, negative = inhibition” value did it give?
Answer: 0.844% [at 78.9 µM]

Question: For `CCC1(c2ccccc2)C(=O)N(COC)C(=O)N(COC)C1=O`, which “activity change, negative = inhibition” value is on record?
Answer: 6.57%

Question: `CCOP(=S)(OCC)Oc1ccc(Cl)cc1Cl` was tested. Which “activity change, negative = inhibition” value did it give?
Answer: 1.71%

Question: For `O=[N+]([O-])CCO`, which “activity change, negative = inhibition” value is on record?
Answer: -4.87% [at 78.9 µM]

Question: For `C[C@H](N)C(=O)c1ccccc1`, which “activity change, negative = inhibition” value is on record?
Answer: 1.61% [at 78.9 µM]

Question: `CCc1cc(OC)c(C[C@H](C)N)cc1OC` was tested. Which “activity change, negative = inhibition” value did it give?
Answer: 4.24% [at 78.9 µM]

Question: Which “activity change, negative = inhibition” value does the source give for `COC(=O)c1ccc(CBr)cc1` here?
Answer: -10.6% [at 78.9 µM]

Source: PubChem BioAssay (Tox21)
